# A selection: hits, their analogues and other compounds. The true share with any hit is near 0.61%.
# BH1578 lux ind: inducers of Vibrio cholerae quorum light production without autoinducers; V. cholerae BH1578 lux reporter, luminescence, 6 h; activation, % at 18.7 µM; actives 0.16% (n = 350,000); in the data active = activation mostly above about 9.7%, no sharp cut-off
# TcdB inh: blocks C. difficile toxin B glycohydrolase activity; P18177; TcdB glycohydrolase enzymatic assay, plate reader; inhibition, % at 9.99 µM; actives 0.24% (n = 350,000); in the data active = inhibition above about 10%
# Mtb BioA inh: BioA (M. tuberculosis) enzyme inhibition | inhibition, % at 9.99 µM | AID 602481 | actives 0.096% (n = 360,000) | purified M. tuberculosis BioA enzyme, plate reader; in the data active = inhibition above about 40%
# Y pestis TopoI: inhibitors of Yersinia pestis topoisomerase I; AID 504884; activity, % at 10 µM; Y. pestis Topo-I cleavage product accumulation, plate reader; actives 0.064% (n = 360,000); in the data active = activity above about 50%, passing the limit was not always enough
# FadD28 FP inh: M. tuberculosis FadD28 bisubstrate binding inhibition | AID 588549 | actives 0.22% (n = 360,000) | FadD28 bisubstrate probe binding, fluorescence polarization | inhibition, % at 12.5 µM; in the data active = inhibition above about 8.5%, passing the limit was not always enough
# * marks the source's active call; other numbers are inactive results; i = inactive; / = no result given; + = active, no number.
SMILES,BH1578 lux ind,TcdB inh,Mtb BioA inh,Y pestis TopoI,FadD28 FP inh
CNC(=O)C[C@H]1CC[C@@H]2[C@H](COc3ccc(NS(=O)(=O)c4ccccc4C)cc3C(=O)N2C)O1,/,12*,-2,/,/
CCOc1ccc(/C=C2\SC(=S)N(C(C(=O)O)c3ccccc3)C2=O)cc1OC (stereo not given),-8,1,12,33,2
COc1ccc(CC(=O)C2C(=O)N(C)c3ccccc32)cc1OC (stereo not given),-1,11*,/,6,-2
COc1ccc(-c2csc(Nc3ccc(S(=O)(=O)Nc4cc(OC)nc(OC)n4)cc3)n2)cc1,-1,/,4,-2,12*
Oc1ccc(Br)cc1/C=N/n1c(-c2ccccc2)n[nH]c1=S,0,1,0,-1,2
CN(C)C(=O)C[C@@H]1C=C[C@@H](NC(=O)C2CCOCC2)[C@@H](CO)O1,/,-1,/,/,/
CCc1cccc2c(C(=O)CSc3nncn3-c3ccc(OC)cc3)c[nH]c12,-1,0,/,5,14*
COc1cc(OC)c(OC)cc1/C=C1\Oc2cc(OCC(=O)N3Cc4ccccc4C[C@H]3C(=O)O)ccc2C1=O,0,/,-5,-3,12*
CN1[C@@H]2Cn3c(ccc(-c4ccncc4)c3=O)[C@H]1[C@@H](C(=O)Nc1nccs1)[C@@H]2CO,/,1,/,/,/
O=C(Nc1cccc(-c2nc3ccccc3[nH]2)c1)c1cccc(NC(=O)c2ccco2)c1,3,/,-1,5,17*
Cc1ccc(NC(=S)/C(=C(\[O-])c2ccc(Cl)s2)[n+]2cccc(CO)c2)cc1C,-2,0,0,22,-1
CN1C(=O)c2cc(NC(=O)Cc3cccs3)ccc2OC[C@@H]2O[C@@H](CC(=O)O)CC[C@H]21,/,1,-2,/,/
Cc1cc(C(=O)OCC(=O)Nc2c(Cl)cccc2Cl)c(C)o1,i,1,-2,7,1
CCCCCCCCNC(C)C(O)c1ccc(SC(C)C)cc1 (stereo not given),15,2,8,13,15*
Nc1ccc(OCCCc2c(N)nc(N)nc2N)cc1,1,12*,-1,-17,-3
Cc1ccc(C(=O)NC(=O)OCCn2c(C)cnc2[N+](=O)[O-])cc1,i,15*,/,7,-1
Nc1c(N(CCC2=CCCCC2)C(=O)CCCOc2ccccc2)c(=O)[nH]c(=O)n1Cc1ccccc1,-2,1,-1,24,-4
N#Cc1c(SCC(=O)Nc2nccs2)sc2c(O)cc(=O)[nH]c12,0,0,0,7,3
O=S(=O)(Oc1ccccc1/C=N/n1cnnc1)c1ccccc1,0,20*,/,-1,0
C[C@H]1CN([C@@H](C)CO)C(=O)Cc2cc(NC(=O)Cc3ccccc3)ccc2O[C@@H]1CN(C)CC1CC1,/,0,1,/,/
C[C@H]1O[C@H]1P(=O)(O)O,29*,0,0,12,1
Cc1c(O)ccc(NC(=O)/C=C/c2ccccc2)c1C,1,17*,/,1,-1
CN1C(=O)CSc2ccc(NC(=O)N3CCc4ccccc43)cc21,-1,16*,-4,-1,-1
C[C@@H]1CN([C@@H](C)CO)C(=O)c2cc(-c3ccncc3)cnc2O[C@@H]1CN(C)C(=O)C1CC1,/,/,-1,/,/
CCCCCCCN1C(N(C)C)=NC[C@@H]1Cc1ccccc1,1,13*,3,11,-1
SMILES,BH1578 lux ind,TcdB inh,Mtb BioA inh,Y pestis TopoI,FadD28 FP inh
O=C(CN1C(=O)COc2ccccc21)c1cccc(Cl)c1,i,/,3,6,-4
O=C(NCc1ccccc1)c1sc(=S)n2c1[nH]c(=O)c1ccccc12,i,/,4,-18,41*
OCCNc1nc(Nc2ccccc2)nc2ccccc12,17*,/,1,-4,-1
CCCN1C[C@H](C)[C@H](OC)CN(C)C(=O)c2cc(NC(=O)C3CCC3)ccc2OC[C@@H]1C,/,/,0,/,/
COc1ccc(NC(=O)c2cc(S(=O)(=O)N3CCc4ccccc43)cn2C)c(OC)c1,0,/,-1,33,0
CCCC(=O)Nc1ccc2c(c1)OC[C@@H](C)N(Cc1cccc(F)c1)C[C@H](C)[C@@H](OC)CN(C)C2=O,/,0,3,/,/

# Source: PubChem BioAssay (Broad Institute)
